Source: PubChem (National Center for Advancing Translational Sciences (NCATS))
Six1-Eya2 inh: blocks human Six1 binding to Eya2; AID 651725; Q15475+O00167; 0.56% of 360,000 active; activity change, % (test concentration not listed); AlphaScreen GST-Six1/His-Eya2 binding, biochemical; stronger effect = lower value; in the data active = activity change below about -65%; inconclusive = mostly about -30% to -63%
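GST-Six1 + His-Eya2 (5X stock: 250/500 nM); Tris pH 8.0, 300 mM NaCl, 0.05% BSA, 0.02% Tween 20; GSH donor/Ni acceptor beads; 1 h 37 °C dark; AlphaScreen readout.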
TDP1 inh: TDP1 (human) enzyme inhibition; Q9NUW8; recombinant TDP1, AlphaScreen DNA substrate cleavage; Potency, µM (highest dose often 130 µM), for inactives: at the highest dose activity change, negative = inhibition, most hits filed as inhibitors; 0.28% of 350,000 active; AID 485290; also: potency is read from the fitted curve at half-maximal effect; nearly all actives have a fitted effect of over 40% in size
Target sequence (Q9NUW8 whole entry, looked up): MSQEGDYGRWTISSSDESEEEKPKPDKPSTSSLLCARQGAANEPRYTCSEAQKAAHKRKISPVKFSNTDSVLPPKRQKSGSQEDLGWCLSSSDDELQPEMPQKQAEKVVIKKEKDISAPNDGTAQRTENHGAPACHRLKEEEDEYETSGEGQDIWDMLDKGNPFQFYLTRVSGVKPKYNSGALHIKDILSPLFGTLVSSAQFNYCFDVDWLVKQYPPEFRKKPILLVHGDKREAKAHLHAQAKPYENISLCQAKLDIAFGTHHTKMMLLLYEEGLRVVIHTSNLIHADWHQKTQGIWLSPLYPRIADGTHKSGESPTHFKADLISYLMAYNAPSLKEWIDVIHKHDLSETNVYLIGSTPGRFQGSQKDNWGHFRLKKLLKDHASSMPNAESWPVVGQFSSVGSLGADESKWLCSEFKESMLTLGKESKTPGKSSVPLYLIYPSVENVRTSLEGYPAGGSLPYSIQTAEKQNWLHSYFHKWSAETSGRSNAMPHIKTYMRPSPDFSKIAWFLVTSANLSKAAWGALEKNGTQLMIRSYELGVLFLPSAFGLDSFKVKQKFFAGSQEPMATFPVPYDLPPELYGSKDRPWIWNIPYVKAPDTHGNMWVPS
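Recombinant E. coli-expressed Tdp1 (1 nM) preincubated with compound 15 min at RT, then 5'-biotin/3'-phosphotyrosine-FITC DNA substrate (15 nM) added for 5 min. AlphaScreen beads (10 ug/ml) added, 10 min RT; tyrosine-FITC cleavage read as signal loss.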
DT40 TDP1 no CPT: qHTS for Inhibitors of human tyrosyl-DNA phosphodiesterase 1 (TDP1): qHTS in cells in absence of CPT; DT40 Tdp1-/- hTDP1 cells, no CPT, ATP luminescence, 48 h; Potency, µM (top dose mostly 46.2 µM), for inactives: at the highest dose activity change, negative = growth inhibition, usual class: inhibitors; 15% of 420,000 active; also: potency is read from the fitted curve at half-maximal effect; nearly all actives have a fitted effect of over 55% in size
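A cellular qHTS used chicken DT40 cells lacking endogenous Tdp1 but carrying stably transfected human TDP1. Compounds were applied without camptothecin, and cell growth kinetics were judged by ATP-dependent luminescence after ≥48 hr.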
CtBP-E1A blk: blocks the CtBP interaction with E1A | AlphaScreen GST-E1A/His-CtBP binding, 1536-well; stronger effect = lower value | activity change, % (concentration not given with the values) | 0.49% of 340,000 active; in the data active = activity change below about -65%; inconclusive = mostly about -30% to -63%
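Protein mix (5X: 125 nM each GST-E1A, His-CtBP) was incubated with pinned compound 2 h at 37 deg C in dark, in 50 mM Tris pH 8.0 buffer with 300 mM NaCl. Glutathione donor and nickel acceptor beads followed; AlphaScreen signal read after 1 h.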
TDP1 cell CPT: growth inhibition of DT40 Tdp1-/-;hTDP1 cells with camptothecin (screen for TDP1 inhibitors); chicken DT40 Tdp1-/-;hTDP1 cells + 20 nM CPT, ATP luminescence, 48 h; Potency, µM (series often up to 46.2 µM), inactives show top-dose activity change, negative = growth inhibition, hits mostly inhibitors; 12% of 420,000 active; AID 686979; also: potency is read from the fitted curve at half-maximal effect; nearly all actives have a fitted effect of over 55% in size
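Chicken DT40 Tdp1-/- cells stably complemented with human TDP1 were seeded at 400 cells/well in medium containing 20 nM camptothecin, exposed to pin-transferred compounds, and grown at 37 °C for at least 48 hr. Viability was read as ATP luminescence.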
IL1B secr inh: inhibitors of inflammasome signaling (IL-1 beta secretion) | 4.7% of 360,000 active | THP-1 LPS/ATP IL-1B secretion, AlphaLISA, 16 h; stronger effect = lower value | activity change, % at 57.5 µM | AID 743279; in the data active = activity change below about -50%; inconclusive = mostly about -30% to -49%
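THP-1 cells pretreated 1 hr with compounds (up to 57.5 uM final), then stimulated with LPS (250 ng/mL final) plus ATP (1.25 mM final); secreted IL-1B measured by AlphaLISA after 16 hr, decreased signal indicating inhibition.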
Active calls of the source: *; ? = inconclusive; . = no result shown; [ ] = remark or other dose. Hits are enriched below; roughly 18% of the tested compounds scored in any of these assays. Unless noted, calls follow the shape of the dose curve; as a rule, active = well fitted curve in the direction sought with a large enough effect; inconclusive = small, poorly fitted or top-dose-only effect, or another doubt; inactive = no such curve, though single readings can be large; an effect the other way counts as inactive or inconclusive. % is scaled to controls: 0 for no effect and ±100 for the full control effect.

SMILES	Six1-Eya2 inh	TDP1 inh	DT40 TDP1 no CPT	CtBP-E1A blk	TDP1 cell CPT	IL1B secr inh
Cc1ccc(C2(c3noc(CN(C)Cc4cnn(C)c4)n3)CCCC2)cc1	0	8%	?	-4	21µM*	-22
Cc1nn(CC(=O)OCC(=O)c2ccccc2)c(C)c1[N+](=O)[O-]	6	0%	-2%	11	-20%	14
CCOc1ccccc1NC1=CC(=O)CC(c2ccccc2)C1 (stereo unspecified)	-2	6%	13µM*	0	?	19
Cc1ccc2nc(NC(=O)CCNS(=O)(=O)c3cccs3)sc2c1	-8	0%	?	-2	?	?
Cc1cc(C)c(NC(=O)CSc2cn(CC(=O)N3CCOCC3)c3ccccc23)c(C)c1	.	0%	-27%	.	-10%	.
O=C(CCc1ccccc1)NCCc1csc(-c2cccc(F)c2)n1	.	1%	18µM*	.	?	.
CC(=O)N1c2nc(C(C)C)nn2C2(CCCCC2)[C@@H]2CCCC[C@@H]21	.	-1%	1.8µM*	.	4.1µM*	.
COc1c(Cl)cc(C(=O)N(Cc2ccc(C)o2)C2CCS(=O)(=O)C2)cc1Cl (stereo unspecified)	.	9%	23µM*	.	?	.
COc1ccccc1NC(=O)CSC1=Nc2ccccc2C2=NC(CC(=O)NCc3ccco3)C(=O)N12 (stereo unspecified)	.	8%	?	.	?	.
O=C1c2ccccc2C(=O)N1CCCn1c(=O)oc2ccccc21	4	5%	-21%	10	-10%	29
CCc1ccc(OCc2nnc(-c3ccccc3Br)o2)cc1	31	50µM*	5%	34	?	-8
N=C(N)SCc1nc2ccccn2c1Br	-12	5%	?	-16	?	-98*
CCCOc1ccc(OC(=O)Cc2ccc(OC)c(S(=O)(=O)N3CCOCC3)c2)cc1	3	0%	?	-4	?	3
Cc1cc(C)n(-c2nc3sc4c(c3c(=O)[nH]2)CCCC4)n1	.	3%	.	.	.	.
O=C(CSc1n[nH]c(=O)n1-c1cccnc1)Nc1ccccc1Cl	5	1%	-4%	-15	19%	17
COc1ccccc1CC(=O)Nc1cccc(C)n1	3	2%	2%	5	-4%	12
O=C(Nc1ccc(-c2nc3ccccc3[nH]2)cc1)c1ccc2c(c1)OCO2	-5	8%	18µM*	5	?	44
CCOC(=O)C(=Cc1ccc(F)cc1)C(=O)OCC	.	3%	.	.	.	.
CC(C)(c1ccccc1)c1ccc(OCC(O)CN2CCCC2)cc1 (stereo unspecified)	-3	.	?	-4	?	-67*
Cc1cc(OC(C)C)c2c(-c3ccccc3)cc(=O)oc2c1	3	-7%	?	11	23µM*	44
Cc1ccc(OCc2nnc(SCC(=O)c3cccs3)n2-c2ccccc2)cc1C	-1	0%	?	-4	?	-17
C(=C\c1ccc2ccccc2n1)/c1cccnc1	.	.	16µM*	.	22µM*	.
Cc1cccc(C)c1OCC(=O)OC/C(O)=C(\C#N)c1nc2ccccc2[nH]1	4	8%	21µM*	-9	?	-28
Clc1ccc(OCCN2CCOCC2)cc1Cl	5	-5%	-12%	4	-9%	-7
CCc1c(C)sc2c1CCN(C(=O)Nc1ccccc1Cl)C2c1ccc(OC)cc1 (stereo unspecified)	.	1%	15µM*	.	?	.
SMILES	Six1-Eya2 inh	TDP1 inh	DT40 TDP1 no CPT	CtBP-E1A blk	TDP1 cell CPT	IL1B secr inh
O=C(CSc1cccc[n+]1[O-])c1cc2ccccc2o1	7	8%	?	-10	21µM*	-12
CC1=CC(C)(C)n2c(O)c(N=NC(N)=S)c3cccc1c32	5	2%	?	-2	?	0
Cc1nc(SCC(=O)N2CC(=O)Nc3ccccc32)nc(C)c1C	1	5%	2%	4	4%	16
Cc1oc2ccc(O)c(CN3CCCC(C)C3)c2c1C(=O)Nc1ccccc1 (stereo unspecified)	.	-4%	16µM*	.	10µM*	.
Cc1ccc(-c2c(C#N)c(N)n3c(nc4ccccc43)c2C#N)cc1	-3	?	16µM*	-8	21µM*	-24
Cc1nc2ccccn2c1-c1csc(Nc2cccc(C(=O)O)c2)n1	?	.	-8%	-71*	2%	30
CCCCN(CCCC)CC(O)c1cc(Cl)cc2c1-c1ccc(Cl)cc1C2=Cc1ccc(Cl)cc1 (stereo unspecified)	.	.	?	.	8.9µM*	.
COc1ccc(N=c2scc(-c3ccc(OC)cc3)n2CCO)cc1	?	10%	9.2µM*	?	21µM*	?
CCOc1ccc(CC(=O)N/N=C/c2cccnc2)cc1	6	0%	-24%	7	-3%	2
CC(C)CNS(=O)(=O)c1cc(C(=O)O)c(Cl)cc1Cl	3	-3%	4%	15	4%	6
CN1CCN(C(=O)/C(=C/c2ccccc2Cl)NC(=O)c2ccccc2)CC1	-23	-5%[0.0935 µM]	-17%	0	19%	15
COc1ccc(CNC(=O)C(=O)Nc2cc(Cl)ccc2OC)cc1	.	-8%[12.3 µM]	-20%	.	-22%	.
CCCCn1c(N)c(N(CCOC)C(=O)COC(=O)COc2cc(C)ccc2Cl)c(=O)[nH]c1=O	0	4%	-19%	6	-2%	12
COc1cc(C2CC(=O)c3c([nH]c(C(=O)OC4CCCCC4)c3C)C2)cc(OC)c1OC (stereo unspecified)	.	14%	2.1µM*	.	1.8µM*	.
O=S(=O)(c1ccccc1)c1nnn2c1nc(NCc1ccccc1)c1cc(Cl)ccc12	.	1%	?	.	18µM*	.
Cc1ccc(S(=O)(=O)N2CCOC2CNC(=O)C(=O)NCCc2ccc(S(N)(=O)=O)cc2)cc1 (stereo unspecified)	-11	1%	?	-12	-18%	5
Cc1nc2ccc(C(=O)N3CCC(O)(Cc4ccccc4)CC3)cn2c1N(C)C(=O)CCc1ccccc1	11	.	?	-10	?	-15
O=C(O)c1cccc(Nc2nc(-c3cc4ccccc4oc3=O)cs2)c1	-78*	-19%	-3%	-79*	4%	-6
CCCSc1ncc(Cl)c(C(=O)N2CCN(c3ccc(OC)cc3)CC2)n1	.	11%	?	.	?	.
CN(C)c1ccc(/C=C/c2ccccn2)cc1	.	.	4.5µM*	.	1.4µM*	.
